# In ChEMBL document CHEMBL3988442, “University of Dundee, Small-Polar-MMV Screening Library” (2021):
# For part of these data: Potency and affinity values are given separately.
# Tests used:
# Design in all cases: scale not given: direction of the effect not stated beside the values
# [1] = target: Protein translocase subunit SecA (Escherichia coli (strain K12)) (UniProt P10408); experiment: Assay to Identify E. coli SecA ATPase Inhibitors; type: functional; conditions: 30 µM
# [2] = target: T1, Ubiquitin-activating enzyme e1, putative (Leishmania donovani (strain BPK282A1)) (UniProt E9BSI1); experiment: Leishmania donovani Ubiquitin Activating Enzyme (LdE1); type: functional; conditions: 30 µM
# T1 sequence (whole entry): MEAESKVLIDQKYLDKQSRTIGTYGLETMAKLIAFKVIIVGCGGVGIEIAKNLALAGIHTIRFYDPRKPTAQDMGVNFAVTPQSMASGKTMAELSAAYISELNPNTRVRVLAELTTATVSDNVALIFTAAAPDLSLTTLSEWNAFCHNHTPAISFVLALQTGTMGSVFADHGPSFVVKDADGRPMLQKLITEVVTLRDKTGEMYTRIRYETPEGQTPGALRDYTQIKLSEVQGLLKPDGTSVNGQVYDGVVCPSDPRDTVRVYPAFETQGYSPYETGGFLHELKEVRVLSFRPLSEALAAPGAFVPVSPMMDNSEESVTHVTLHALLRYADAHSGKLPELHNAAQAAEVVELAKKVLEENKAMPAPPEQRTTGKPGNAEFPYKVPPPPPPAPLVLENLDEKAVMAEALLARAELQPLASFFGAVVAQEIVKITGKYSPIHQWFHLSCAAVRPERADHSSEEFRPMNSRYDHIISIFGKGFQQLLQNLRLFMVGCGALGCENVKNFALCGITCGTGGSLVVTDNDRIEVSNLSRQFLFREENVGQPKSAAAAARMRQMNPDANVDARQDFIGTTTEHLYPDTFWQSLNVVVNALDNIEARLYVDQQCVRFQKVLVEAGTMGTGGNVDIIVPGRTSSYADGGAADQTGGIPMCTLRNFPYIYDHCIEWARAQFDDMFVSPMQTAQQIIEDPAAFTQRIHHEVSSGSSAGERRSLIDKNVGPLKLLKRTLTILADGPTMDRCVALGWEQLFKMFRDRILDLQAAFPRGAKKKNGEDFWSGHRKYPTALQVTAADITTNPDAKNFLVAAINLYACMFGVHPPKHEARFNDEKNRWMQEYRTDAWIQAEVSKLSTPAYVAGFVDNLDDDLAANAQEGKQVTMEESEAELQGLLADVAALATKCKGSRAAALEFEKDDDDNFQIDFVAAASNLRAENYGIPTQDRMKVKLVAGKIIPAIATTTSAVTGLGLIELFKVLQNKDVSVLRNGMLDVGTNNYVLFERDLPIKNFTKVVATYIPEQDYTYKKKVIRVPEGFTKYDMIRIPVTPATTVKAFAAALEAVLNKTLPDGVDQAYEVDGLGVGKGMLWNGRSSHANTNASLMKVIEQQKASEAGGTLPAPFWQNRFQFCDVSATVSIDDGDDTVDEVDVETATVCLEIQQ
# [3] = target: Sialic acid-binding Ig-like lectin 9 (Homo sapiens) (UniProt Q9Y336); experiment: Hs-Siglec9 ALPHAscreen SOP 20170721; conditions: 10 µM
# Sequence of Sialic acid-binding Ig-like lectin 9 (Homo sapiens) (Q9Y336 whole entry): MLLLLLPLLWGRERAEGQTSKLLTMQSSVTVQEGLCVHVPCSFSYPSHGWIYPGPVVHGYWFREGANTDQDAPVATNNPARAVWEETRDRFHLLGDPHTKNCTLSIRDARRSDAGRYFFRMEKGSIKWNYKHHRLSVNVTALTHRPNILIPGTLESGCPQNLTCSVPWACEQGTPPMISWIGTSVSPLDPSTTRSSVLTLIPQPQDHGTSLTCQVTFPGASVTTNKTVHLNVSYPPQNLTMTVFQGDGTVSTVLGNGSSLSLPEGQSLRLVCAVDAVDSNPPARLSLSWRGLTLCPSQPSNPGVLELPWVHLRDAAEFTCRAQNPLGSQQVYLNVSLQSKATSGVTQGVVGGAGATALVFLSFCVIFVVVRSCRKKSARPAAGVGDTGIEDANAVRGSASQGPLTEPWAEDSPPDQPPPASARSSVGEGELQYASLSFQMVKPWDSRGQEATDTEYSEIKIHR
# Trypanosoma cruzi = experiment: Trypanosoma cruzi phosphomannomutase and mannose-1-phosphate guanylyltransferase assay; type: functional; conditions: 10 µM
# [4] = target: T2, Arginase-2, mitochondrial (Homo sapiens) (UniProt P78540); experiment: in vitro enzyme assay to detect the production of urea directly proportional to the activity of Arginase II; type: functional; conditions: 33.3 µM; also: in the data most compounds retested in dose-response had high values
# T2 sequence (whole entry): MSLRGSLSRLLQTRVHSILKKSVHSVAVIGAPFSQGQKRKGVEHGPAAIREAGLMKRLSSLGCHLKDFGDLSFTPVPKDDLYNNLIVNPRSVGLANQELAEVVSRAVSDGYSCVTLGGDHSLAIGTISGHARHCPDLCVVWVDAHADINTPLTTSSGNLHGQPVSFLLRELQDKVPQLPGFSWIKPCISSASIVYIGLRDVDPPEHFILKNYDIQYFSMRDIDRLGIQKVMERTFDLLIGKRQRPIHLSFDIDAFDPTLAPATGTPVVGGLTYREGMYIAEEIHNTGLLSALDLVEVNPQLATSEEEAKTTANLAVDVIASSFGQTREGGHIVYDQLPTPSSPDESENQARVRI
# [5] = target: T3, Proteasome subunit beta (Trypanosoma cruzi) (UniProt O96673); experiment: Trypanosoma cruzi proteasome chymotrypsin-like activity (TcProtChymo) assay.; also: in the data most compounds retested in dose-response had high values; type: functional; conditions: 9.37 µM
# T3 sequence (whole entry): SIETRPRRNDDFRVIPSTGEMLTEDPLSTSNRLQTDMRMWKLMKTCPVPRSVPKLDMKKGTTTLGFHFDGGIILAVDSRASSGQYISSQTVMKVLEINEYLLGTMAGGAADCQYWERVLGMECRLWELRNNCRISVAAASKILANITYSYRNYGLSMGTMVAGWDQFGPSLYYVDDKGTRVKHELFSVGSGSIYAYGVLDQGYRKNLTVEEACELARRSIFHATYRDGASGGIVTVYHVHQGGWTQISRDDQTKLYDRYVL
# Homo sapiens = species on record: Homo sapiens; experiment: To identify inhibition of the IFN signalling (Jak-Stat) pathway via expression of an eGFP reporter gene under the control of an IFN-stimulated response element (ISRE) containing MxA promoter.; type: functional; conditions: 30 µM
# [6] = target: T4, Tyrosyl-tRNA synthetase, putative (Trypanosoma cruzi (strain CL Brener)) (UniProt Q4DSP6); experiment: Trypanosoma cruzi tyrosyl tRNA synthetase (TcYRS) _High Tyrosine SOP; type: functional; conditions: 30 µM; also: in the data most compounds retested in dose-response had high values
# T4 sequence (whole entry): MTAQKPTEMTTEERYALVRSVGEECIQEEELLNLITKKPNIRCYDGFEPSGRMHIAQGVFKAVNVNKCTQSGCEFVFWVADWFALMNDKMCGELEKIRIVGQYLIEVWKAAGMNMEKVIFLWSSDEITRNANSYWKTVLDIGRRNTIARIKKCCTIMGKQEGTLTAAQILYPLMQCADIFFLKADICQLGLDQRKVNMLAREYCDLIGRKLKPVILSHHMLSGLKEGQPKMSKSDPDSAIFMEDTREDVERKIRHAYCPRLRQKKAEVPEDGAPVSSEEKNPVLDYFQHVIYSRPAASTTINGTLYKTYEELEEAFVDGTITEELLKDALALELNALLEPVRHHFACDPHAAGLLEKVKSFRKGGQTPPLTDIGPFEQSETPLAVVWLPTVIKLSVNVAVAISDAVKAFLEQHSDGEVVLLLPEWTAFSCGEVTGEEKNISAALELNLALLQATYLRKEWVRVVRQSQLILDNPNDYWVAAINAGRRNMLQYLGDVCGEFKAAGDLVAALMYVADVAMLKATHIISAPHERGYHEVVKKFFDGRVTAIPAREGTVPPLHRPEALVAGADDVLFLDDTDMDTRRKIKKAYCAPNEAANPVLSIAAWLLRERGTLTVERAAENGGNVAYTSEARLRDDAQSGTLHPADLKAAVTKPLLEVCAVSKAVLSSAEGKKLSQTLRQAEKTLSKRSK
# [7] = target: T4, Tyrosyl-tRNA synthetase, putative (Trypanosoma cruzi (strain CL Brener)); experiment: Trypanosoma cruzi tyrosyl tRNA synthetase (TcYRS) SOP; type: functional; conditions: 30 µM
# [8] = target: Chromo domain-containing protein 1 (Saccharomyces cerevisiae (strain ATCC 204508 / S288c) (Baker's yeast)) (UniProt P32657); experiment: ScCHD-1 Enzyme Inhibition Assay; type: functional; conditions: 30 µM; also: in the data most compounds retested in dose-response had high values
# Sequence of Chromo domain-containing protein 1 (Saccharomyces cerevisiae (strain ATCC 204508 / S288c) (Baker's yeast)) (P32657 whole entry, the tested form may be a part): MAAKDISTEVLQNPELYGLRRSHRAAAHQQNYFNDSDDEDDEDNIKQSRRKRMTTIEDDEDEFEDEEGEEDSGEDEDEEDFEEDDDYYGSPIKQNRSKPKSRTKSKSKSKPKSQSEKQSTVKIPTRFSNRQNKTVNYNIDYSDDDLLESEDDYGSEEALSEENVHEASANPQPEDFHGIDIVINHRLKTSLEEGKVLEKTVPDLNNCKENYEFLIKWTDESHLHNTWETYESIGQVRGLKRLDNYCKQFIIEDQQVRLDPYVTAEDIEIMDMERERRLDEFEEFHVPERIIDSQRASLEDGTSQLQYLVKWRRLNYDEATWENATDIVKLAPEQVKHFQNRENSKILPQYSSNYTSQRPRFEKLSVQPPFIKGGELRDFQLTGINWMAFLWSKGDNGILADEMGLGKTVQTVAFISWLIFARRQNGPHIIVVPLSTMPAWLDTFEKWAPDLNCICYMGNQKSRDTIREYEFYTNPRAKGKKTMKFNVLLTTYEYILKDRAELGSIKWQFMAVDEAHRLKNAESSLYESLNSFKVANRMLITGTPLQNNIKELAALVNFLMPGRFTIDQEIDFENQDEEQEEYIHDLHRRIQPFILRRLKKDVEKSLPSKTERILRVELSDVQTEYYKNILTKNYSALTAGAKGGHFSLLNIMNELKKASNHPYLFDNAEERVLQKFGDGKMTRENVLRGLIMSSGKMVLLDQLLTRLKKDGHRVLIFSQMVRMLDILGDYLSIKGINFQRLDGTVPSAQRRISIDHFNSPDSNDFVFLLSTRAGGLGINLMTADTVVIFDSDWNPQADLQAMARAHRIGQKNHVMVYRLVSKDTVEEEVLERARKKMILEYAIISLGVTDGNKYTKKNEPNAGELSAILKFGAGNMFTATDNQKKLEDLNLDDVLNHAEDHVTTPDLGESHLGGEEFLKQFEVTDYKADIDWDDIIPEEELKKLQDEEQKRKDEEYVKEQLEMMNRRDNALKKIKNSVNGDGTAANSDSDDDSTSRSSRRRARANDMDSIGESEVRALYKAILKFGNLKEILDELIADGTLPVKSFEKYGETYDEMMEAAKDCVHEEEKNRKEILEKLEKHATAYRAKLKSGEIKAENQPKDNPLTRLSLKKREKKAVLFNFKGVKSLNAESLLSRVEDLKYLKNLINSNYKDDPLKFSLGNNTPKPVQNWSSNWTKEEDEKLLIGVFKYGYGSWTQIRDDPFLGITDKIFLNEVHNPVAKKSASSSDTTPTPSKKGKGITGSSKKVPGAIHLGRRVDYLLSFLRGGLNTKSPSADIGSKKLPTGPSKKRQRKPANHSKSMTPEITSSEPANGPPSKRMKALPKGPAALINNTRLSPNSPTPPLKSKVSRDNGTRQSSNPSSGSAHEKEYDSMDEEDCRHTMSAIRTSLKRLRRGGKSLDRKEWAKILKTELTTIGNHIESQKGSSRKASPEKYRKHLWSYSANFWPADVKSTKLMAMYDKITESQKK
# Sequence of Protein translocase subunit SecA (Escherichia coli (strain K12)) (P10408 whole entry): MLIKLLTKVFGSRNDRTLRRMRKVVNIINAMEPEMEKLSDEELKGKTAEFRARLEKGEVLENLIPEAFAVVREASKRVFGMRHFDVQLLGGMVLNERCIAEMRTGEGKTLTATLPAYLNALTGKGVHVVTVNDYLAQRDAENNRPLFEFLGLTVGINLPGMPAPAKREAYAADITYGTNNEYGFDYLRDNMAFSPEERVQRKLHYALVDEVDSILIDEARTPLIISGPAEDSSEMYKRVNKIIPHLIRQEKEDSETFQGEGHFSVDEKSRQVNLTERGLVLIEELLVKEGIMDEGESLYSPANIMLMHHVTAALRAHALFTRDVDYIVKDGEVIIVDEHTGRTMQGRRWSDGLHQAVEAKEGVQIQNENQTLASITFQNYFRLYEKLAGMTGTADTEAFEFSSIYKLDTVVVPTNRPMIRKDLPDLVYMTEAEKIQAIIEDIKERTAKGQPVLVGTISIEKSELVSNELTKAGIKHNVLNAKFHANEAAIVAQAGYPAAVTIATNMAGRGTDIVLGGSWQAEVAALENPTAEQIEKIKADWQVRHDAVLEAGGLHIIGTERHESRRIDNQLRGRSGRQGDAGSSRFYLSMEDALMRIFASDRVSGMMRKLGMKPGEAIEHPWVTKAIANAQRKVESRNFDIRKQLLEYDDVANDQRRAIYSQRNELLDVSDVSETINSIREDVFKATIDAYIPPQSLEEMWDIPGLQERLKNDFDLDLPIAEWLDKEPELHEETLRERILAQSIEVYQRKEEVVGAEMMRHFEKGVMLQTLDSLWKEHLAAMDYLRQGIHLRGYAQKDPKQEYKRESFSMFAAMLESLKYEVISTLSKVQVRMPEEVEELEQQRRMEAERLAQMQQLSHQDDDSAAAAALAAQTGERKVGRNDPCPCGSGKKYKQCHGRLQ
SMILES,Percent Effect [1],Percent Effect [2],Percent Effect [3],Percent Effect (Trypanosoma cruzi),Percent Effect [4],Percent Effect [5],Percent Effect (Homo sapiens),Percent Effect [6],Percent Effect [7],Percent Effect [8]
Cc1cc2c(=O)n3c(nc2s1)CCN(Cc1cnc(C(C)C)nc1)CC3,-1.05%,4%,-0.31%,-7.69%,3.98%,5.91%,28.4%,0%,5%,-25.8%
CCOCCN1CCCC(c2cc(C(N)=O)[nH]n2)C1 (stereo not given),-1.61%,0%,5.24%,-4.22%,3.99%,8.06%,13.9%,3.68%,7.69%,-5.54%
Cc1nc(CNCC2CN(C)CCO2)cs1 (stereo not given),-4.87%,18.2%,4.98%,3.73%,-3.89%,1.05%,-7.33%,1.96%,21.2%,-11.4%
Cc1cccc(CN2CCC3(CCN(c4ccccn4)C3)C2=O)c1 (stereo not given),-2.21%,16.9%,0.691%,3%,-0.913%,14%,11.4%,10.6%,12.5%,-5.26%
CC(C)CN1CCC2(CCN(Cc3ccsc3)CC2)C1=O,-2.7%,11.7%,1.92%,0.938%,0.913%,6.78%,-29.8%,8.7%,12.5%,1.04%
CCS(=O)(=O)c1ncc(CN(C)Cc2ccccn2)n1CCOC,-6.13%,5.41%,13.7%,5.33%,2.45%,5.65%,3.71%,4.79%,14.6%,-2.76%
CCc1cc(C(F)(F)F)c2c(C)nn(CC(=O)O)c2n1,2.1%,9.33%,-6.26%,-4.14%,9.29%,11%,15.7%,1.06%,10%,-20.4%
Cc1[nH]nc(CCC(=O)N2CCCC(OCc3cccnc3)C2)c1C (stereo not given),-5.06%,10.8%,4.22%,0.679%,-0.35%,2.91%,27.8%,6.92%,17.1%,-1.03%
COc1cccc(CNc2cnn(C)c(=O)c2Cl)c1,-6.48%,0%,3.58%,-1.21%,6.65%,3.48%,55.5%,2.63%,5.13%,-5.75%
Cc1noc(Cl)c1CCC(=O)N1CCc2sccc2C1,-5.38%,18.7%,4.18%,0.201%,-2.22%,22.8%,25.1%,5.79%,17.9%,-10.9%
CC(C)(C)C(O)CN1CCN(C(=O)c2cccc3[nH]ncc23)CC1 (stereo not given),-8.1%,20.5%,-18.1%,4.41%,-0.41%,20.4%,1.83%,3.35%,22.9%,22.1%
NC(=O)NC(=O)CCN1CCCN(c2nccs2)CC1,-0.41%,10.7%,-0.94%,-4.02%,3.1%,9.41%,13.6%,7.89%,10.3%,-7.5%
